# The campaign covered roughly 5,500 compounds. About 2,000 (36%) were called active. About 18% were inconclusive and are not listed. The list shows a part of the results. A number with no mark means an inactive call. Rule as the data show it: active = normalized growth mostly below about 0.91 (no sharp cut-off); inconclusive = no clear call, values can overlap the other calls; inactive = mostly above about 0.92.
# Test: chemical genetic growth profiling, strain panel (AID 1159580);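 also: tested at 20 µM; growth read once vehicle control cultures reached saturation at 30 °C; 1 = growth at the plate median or of vehicle wells; lower values mean less growth of the strain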
# Settings: S. cerevisiae deletion strains, growth OD
# [1] = locus YBR021W, strain FUR4, hits give low values
# [2] = locus YBR229C, strain ROT2, hits give low values
# [3] = locus YCL029C, strain bik1, hits give low values
# [4] = locus YDL035C, strain GPR1, hits give low values
# [5] = locus YDL074C, strain BRE1, hits give low values
# [6] = locus YDL101C, strain DUN1, hits give low values
# [7] = locus YDL185W, strain tfp1, hits give low values
# [8] = locus YDL192W, strain arf1, hits give low values
# [9] = locus YDR101C, strain arx1, hits give low values
# [10] = locus YDR162C, strain NBP2, hits give low values
# [11] = locus YDR318W, strain mcm21, hits give low values
# [12] = locus YDR388W, hits give low values
# [13] = locus YDR502C, strain sam2, hits give low values
# [14] = locus YEL061C, strain CIN8, hits give low values
# [15] = locus YER110C, hits give low values
# [16] = locus YER155C, strain BEM2, hits give low values
# [17] = locus YER167W, strain BCK2, hits give low values
# [18] = locus YGL078C, strain dbp3, hits give low values
# [19] = locus YGL086W, strain mad1, hits give low values
# [20] = locus YGL248W, strain PDE1, hits give low values
# [21] = locus YGR135W, strain pre9, hits give low values
# [22] = locus YGR252W, strain gcn5, hits give low values
# [23] = locus YHR030C, strain SLT2, hits give low values
# [24] = locus YHR079C, strain IRE1 (second series), hits give low values
# [25] = locus YHR094C, strain hxt1, hits give low values
# [26] = locus YHR129C, strain ARP1, hits give low values
# [27] = locus YHR200W, strain rpn10, hits give low values
# [28] = locus YIL066C, strain RNR3, hits give low values
# [29] = locus YIL073C, strain SPO22, hits give low values
# [30] = locus YIL125W, strain kgd1, hits give low values
# [31] = locus YIR030C, strain dcg1, hits give low values
# [32] = locus YJL095W, strain BCK1, hits give low values
# [33] = locus YJL134W, strain LCB3, hits give low values
# [34] = locus YJL168C, strain set2, hits give low values
# [35] = locus YJL187C, strain SWE1 (second series), hits give low values
# [36] = locus YJR043C, strain POL32, hits give low values
# [37] = locus YJR075W, strain HOC1, hits give low values
# [38] = locus YKL009W, strain mrt4, hits give low values
# [39] = locus YKL068W, hits give low values
# [40] = locus YKL085W, strain MDH1 (second series), hits give low values
# [41] = locus YKL085W, strain MDH1, hits give low values
# [42] = locus YKR001C, strain vps1, hits give low values
# [43] = locus YLR039C, strain RIC1, hits give low values
# [44] = locus YLR058C, strain SHM2, hits give low values
# [45] = locus YLR102C, strain apc9, hits give low values
# [46] = locus YLR262C, strain YPT6, hits give low values
# [47] = locus YLR268W, strain sec22, hits give low values
# [48] = locus YLR330W, strain CHS5, hits give low values
# [49] = locus YLR342W, strain FKS1 (second series), hits give low values
# [50] = locus YLR371W, strain rom2, hits give low values
# [51] = locus YLR418C, strain cdc73, hits give low values
# [52] = locus YML016C, strain PPZ1, hits give low values
# [53] = locus YML032C, strain rad52, hits give low values
# [54] = locus YML124C, strain tub3, hits give low values
# [55] = locus YMR078C, strain ctf18, hits give low values
# [56] = locus YMR223W, strain ubp8, hits give low values
# [57] = locus YMR307W, strain GAS1, hits give low values
# [58] = locus YNL067W, strain RPL9B, hits give low values
# [59] = locus YNL128W, strain TEP1, hits give low values
# [60] = locus YNL153C, strain GIM3, hits give low values
# [61] = locus YNL233W, strain BNI4, hits give low values
# [62] = locus YNL250W, strain rad50, hits give low values
# [63] = locus YNL271C, strain bni1, hits give low values
# [64] = locus YNL298W, strain CLA4, hits give low values
# [65] = locus YNL307C, strain MCK1, hits give low values
# [66] = locus YNL322C, strain KRE1, hits give low values
# [67] = locus YNR052C, strain pop2, hits give low values
# [68] = locus YOL147C, strain pex11, hits give low values
# [69] = locus YOR061W, strain CKA2, hits give low values
# [70] = locus YOR069W, strain VPS5, hits give low values
# [71] = locus YOR136W, strain idh2, hits give low values
# [72] = locus YOR144C, strain elg1, hits give low values
# [73] = locus YOR184W, strain ser1, hits give low values
# [74] = locus YOR316C, strain cot1, hits give low values
# [75] = locus YPL055C, strain LGE1, hits give low values
# [76] = locus YPR119W, strain clb2, hits give low values
# [77] = locus YPR141C, strain kar3, hits give low values
# [78] = locus YPR163C, strain tif3, hits give low values
# [79] = locus YPR167C, strain met16, hits give low values
# [80] = strain wtn01, hits give low values
compound,measurement,setting,value
COc1ccc(-c2coc3c(OC)c(OC)ccc3c2=O)cc1,normalized growth,[1],0.728 (active)
same,normalized growth,[2],0.996
same,normalized growth,[3],0.998
same,normalized growth,[4],0.963
same,normalized growth,[5],0.917
same,normalized growth,[6],0.969
same,normalized growth,"locus YDL134C, strain PPH21, hits give low values",0.924
same,normalized growth,[7],1.01
same,normalized growth,[8],0.997
same,normalized growth,[9],0.985
same,normalized growth,[10],0.875
same,normalized growth,[11],0.988
same,normalized growth,[12],1
same,normalized growth,[13],0.986
same,normalized growth,[14],0.986
same,normalized growth,[15],1.01
same,normalized growth,[16],0.988
same,normalized growth,[17],0.974
same,normalized growth,[18],1
same,normalized growth,[19],0.958
same,normalized growth,[20],0.957
same,normalized growth,[21],0.968
same,normalized growth,"locus YGR229C, strain SMI1, hits give low values",0.787 (active)
same,normalized growth,[22],0.82
same,normalized growth,[23],0.984
same,normalized growth,[24],1.01
same,normalized growth,[25],1.01
same,normalized growth,[26],0.983
same,normalized growth,[27],1.01
same,normalized growth,[28],0.925
same,normalized growth,[29],0.99
same,normalized growth,[30],1
same,normalized growth,[31],0.998
same,normalized growth,[32],0.838
same,normalized growth,[33],0.995
same,normalized growth,[34],1.01
same,normalized growth,[35],0.957
same,normalized growth,[36],0.899
same,normalized growth,[37],0.95
same,normalized growth,[38],0.988
same,normalized growth,[39],1
same,normalized growth,[40],0.994
same,normalized growth,[41],0.994
same,normalized growth,[42],0.948
same,normalized growth,[43],0.907
same,normalized growth,[44],0.974
same,normalized growth,[45],1.01
same,normalized growth,[46],0.906
same,normalized growth,[47],0.953
same,normalized growth,[48],0.972
same,normalized growth,[49],0.912
same,normalized growth,[50],1.01
same,normalized growth,[51],0.879
same,normalized growth,[52],0.993
same,normalized growth,[53],0.995
same,normalized growth,[54],0.997
same,normalized growth,[55],1.02
same,normalized growth,[56],1.01
same,normalized growth,"locus YMR263W, strain SAP30, hits give low values",0.931
same,normalized growth,[57],0.834
same,normalized growth,[58],0.941
same,normalized growth,[59],0.973
same,normalized growth,[60],0.955
same,normalized growth,[61],0.884
same,normalized growth,[62],1.03
same,normalized growth,[63],0.997
same,normalized growth,[64],0.997
same,normalized growth,[65],0.96
same,normalized growth,[66],0.98
same,normalized growth,[67],1.01
same,normalized growth,"locus YOL012C, strain htz1",1.11
same,normalized growth,[68],0.989
same,normalized growth,[69],0.995
same,normalized growth,[70],0.998
same,normalized growth,[71],1
same,normalized growth,[72],0.994
same,normalized growth,[73],0.917
same,normalized growth,[74],1
same,normalized growth,[75],0.888
same,normalized growth,[76],1.02
same,normalized growth,[77],1
same,normalized growth,[78],0.999
same,normalized growth,[79],1
same,normalized growth,[80],0.988
COc1ccc(-c2coc3c(OC)c(OC)cc(OC)c3c2=O)cc1,normalized growth,"locus YAL013W, strain DEP1, hits give low values",0.977
same,normalized growth,[1],0.875
same,normalized growth,[2],0.998
same,normalized growth,[3],1
same,normalized growth,[4],0.985
same,normalized growth,[5],0.961
same,normalized growth,[6],0.993
same,normalized growth,[7],0.992
same,normalized growth,[8],0.991
same,normalized growth,[9],0.983
same,normalized growth,"locus YDR150W, strain NUM1, hits give low values",0.991
same,normalized growth,[10],0.893
same,normalized growth,[11],0.978
same,normalized growth,[12],1.01
same,normalized growth,[13],0.982
same,normalized growth,[14],1
same,normalized growth,[15],0.995
same,normalized growth,[16],0.998
same,normalized growth,[17],0.977
same,normalized growth,[18],1
same,normalized growth,[19],0.974
same,normalized growth,[20],0.979
same,normalized growth,"locus YGR078C, strain PAC10, hits give low values",0.94
same,normalized growth,[21],0.969
same,normalized growth,[22],0.848
same,normalized growth,[23],0.997
same,normalized growth,[24],0.993
same,normalized growth,[25],0.996
same,normalized growth,[26],0.995
same,normalized growth,[27],0.985
same,normalized growth,[28],0.951
same,normalized growth,[29],0.973
same,normalized growth,[30],0.992
same,normalized growth,[31],1.01
same,normalized growth,[32],0.899
same,normalized growth,[33],1
same,normalized growth,[34],0.995
same,normalized growth,[35],0.971
same,normalized growth,[36],0.964
same,normalized growth,[37],0.974
same,normalized growth,[38],0.981
same,normalized growth,[39],1.02
same,normalized growth,[40],0.993
same,normalized growth,[41],0.993
same,normalized growth,"locus YKL190W, strain CNB1, hits give low values",0.986
same,normalized growth,[42],0.903
same,normalized growth,[43],0.928
same,normalized growth,[44],0.983
same,normalized growth,[45],0.993
same,normalized growth,[46],0.904
same,normalized growth,[47],0.952
same,normalized growth,[48],1
same,normalized growth,[49],0.924
same,normalized growth,[50],0.993
same,normalized growth,[51],0.884
same,normalized growth,[52],1
same,normalized growth,[53],0.999
same,normalized growth,[54],0.994
same,normalized growth,[55],1.01
same,normalized growth,[56],0.994
same,normalized growth,[57],0.83
same,normalized growth,[58],0.964
same,normalized growth,[59],0.998
same,normalized growth,[60],0.978
same,normalized growth,[61],0.914
same,normalized growth,[62],1.02
same,normalized growth,[63],1
same,normalized growth,[64],1.01
same,normalized growth,[65],0.968
same,normalized growth,[66],0.985
same,normalized growth,[67],1.02
same,normalized growth,"locus YOL012C, strain htz1",1.15
same,normalized growth,[68],0.982
same,normalized growth,[69],0.998
same,normalized growth,[70],1.01
same,normalized growth,[71],0.987
same,normalized growth,[72],0.991
same,normalized growth,[73],0.938
same,normalized growth,[74],0.999
same,normalized growth,[75],0.904
same,normalized growth,"locus YPL241C, strain CIN2, hits give low values",0.995
same,normalized growth,[76],0.987
same,normalized growth,[77],1
same,normalized growth,[78],0.985
same,normalized growth,[79],0.985
same,normalized growth,[80],0.972

# Source: PubChem BioAssay AID1159580 (chemical genetic matrix, 2015)
